Compound activity from PubChem.
A549 tox-1 – Nrf2 qHTS screen for inhibitors: counterscreen for cytotoxicity; Potency, µM (highest dose often 46 µM), for the others: top-dose activity change, negative = cytotoxicity, most hits filed as inhibitors; A549 ARE-Fluc cells, CellTiter-Fluor viability, 18-24 h; 390,000 tested, 0.16% active; AID 504648, 2011; further: on the % scale 0 is the no-effect control and ±100 the full control effect
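A549 ARE_Fluc cells in 5% FBS OPTI-MEM were exposed to compounds in concentration-response for 18-24 h at 37 deg C. Viability was read by CellTiter-Fluor fluorescence (Ex 405/Em 525) after 30 min, before the luciferase read.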
Nrf2 block – Nrf2 qHTS screen for inhibitors. A549 ARE-Fluc reporter, luciferase luminescence, 18-24 h. Potency, µM (doses to about 46 µM), for the others: top-dose activity change, negative = inhibition, hits mostly inhibitors. 360,000 tested, 2.1% active; further: on the % scale 0 is the no-effect control and ±100 the full control effect; nearly all actives have a fitted effect of over 60% in size
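Two sequential reads on A549 ARE_Fluc cells exposed to compound for 18-24 h: a CellTiter-Fluor fluorescence read for viability, then a luciferase luminescence read for Nrf2/ARE activity.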
TrxR1 inh – qHTS Assay for Inhibitors of Mammalian Selenoprotein Thioredoxin Reductase 1 (TrxR1): qHTS; Thioredoxin reductase 1, cytoplasmic (Rattus norvegicus), O89049; recombinant rTrxR1, NADPH fluorescence consumption, selenite substrate; Potency, µM (series often up to 114 µM), inactives show top-dose activity change, negative = inhibition, usual class: inhibitors; 390,000 tested, 1% active; further: on the % scale 0 is the no-effect control and ±100 the full control effect; nearly all actives have a fitted effect of over 65% in size
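Rat TrxR1 (90 nM in the dispensed reagent) was pre-reduced with 400 uM NADPH for 5 min at room temperature, then incubated with compound for 15 min. After 400 uM selenite was added, NADPH fluorescence (Ex 340/Em 450 nm) was followed for 8 min.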
TrxR1 substrate – qHTS Assay for Substrates of Mammalian Selenoprotein Thioredoxin Reductase 1 (TrxR1): qHTS; Thioredoxin reductase 1, cytoplasmic (Rattus norvegicus), O89049; purified TrxR1 substrate turnover, NADPH consumption readout; Potency, µM (doses to about 114 µM), inactives show top-dose activity change, negative = substrate turnover; 390,000 tested, 0.01% active; further: on the % scale 0 is the no-effect control and ±100 the full control effect; nearly all actives have a fitted effect of over 50% in size
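Rat TrxR1, dispensed at 90 nM, was prereduced with 400 uM NADPH (final) for 5 min at ~22 deg C, then incubated with compound 15 min before 400 uM selenite. A first-read NADPH fluorescence drop versus no-compound background flagged substrates.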
IDH1 R132H inh – qHTS for Inhibitors of mutant isocitrate dehydrogenase 1 (IDH1): qHTS. AID 602179, 2012. Isocitrate dehydrogenase [NADP] cytoplasmic (Homo sapiens), O75874. Potency, µM (series often up to 76.6 µM), for inactives: at the highest dose activity change, negative = inhibition, hits mostly inhibitors. 390,000 tested, 0.093% active. IDH1-R132H enzyme, NADPH consumption, diaphorase/resazurin fluorescence; further: on the % scale 0 is the no-effect control and ±100 the full control effect; nearly all actives have a fitted effect of over 65% in size
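IDH1-R132H (0.5 ug/mL) preincubated 30 min with compound, then NADPH (0.016 mM) and alpha-KG (2 mM) added; 80 min at RT, pH 7.5. Remaining NADPH coupled via diaphorase/resazurin to fluorescence (540/590 nm); concentration-response curves normalized to no-enzyme control.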
Mito fusion act – qHTS Assay for Small Molecule Inhibitors of Mitochondrial Division or Activators of Mitochondrial Fusion. S. cerevisiae fusion-defective mutant growth rescue, CellTiterGlo 48 h. Potency, µM (series often up to 46.1 µM), inactives show top-dose growth rescue (activation), usual class: activators. 320,000 tested, 0.23% active. AID 485298, 2010; further: % of control where 0% means no effect; nearly all actives have a fitted effect of over 45% in size
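Read-out: ATP-based luminescence (CellTiterGlo, 10 min ambient) reporting growth of fusion-defective ts yeast after 48 hours at 37C on glycerol/ethanol YPEG medium in the presence of compound.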
FLuc counter 3 – Nrf2 qHTS screen for inhibitors: Purified Fluc Biochemical Counterscreen for Hit Validation. purified firefly luciferase, luminescence inhibition. Potency, µM (doses to about 57.5 µM), for inactives: at the highest dose activity change, negative = inhibition, actives largely listed as inhibitors. shares compounds with Nrf2 block. 1,400 tested, 4% active; further: on the % scale 0 is the no-effect control and ±100 the full control effect; nearly all actives have a fitted effect of over 65% in size
Target sequence (P08659 whole entry, looked up): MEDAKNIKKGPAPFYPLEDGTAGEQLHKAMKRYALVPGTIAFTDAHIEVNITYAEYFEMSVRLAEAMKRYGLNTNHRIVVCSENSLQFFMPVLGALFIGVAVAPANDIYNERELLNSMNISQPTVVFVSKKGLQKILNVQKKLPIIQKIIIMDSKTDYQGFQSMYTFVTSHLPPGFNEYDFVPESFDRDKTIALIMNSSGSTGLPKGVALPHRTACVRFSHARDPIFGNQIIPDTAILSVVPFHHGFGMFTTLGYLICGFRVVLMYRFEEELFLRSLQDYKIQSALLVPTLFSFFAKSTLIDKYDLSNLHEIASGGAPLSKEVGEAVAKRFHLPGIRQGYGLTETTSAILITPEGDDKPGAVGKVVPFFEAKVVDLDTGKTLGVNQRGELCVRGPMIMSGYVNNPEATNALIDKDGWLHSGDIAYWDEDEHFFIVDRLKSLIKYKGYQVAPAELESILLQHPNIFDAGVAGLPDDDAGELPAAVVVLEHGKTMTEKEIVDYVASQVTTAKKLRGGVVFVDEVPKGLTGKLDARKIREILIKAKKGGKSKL
A549 tox-2 – Nrf2 qHTS screen for inhibitors: A549 ARE-Fluc Cytotoxicity Counterscreen for Hit Validation; Potency, µM (titrated, usually from 46.1 µM), without a hit: at the top dose activity change, negative = cytotoxicity, hits mostly inhibitors; AID 720523, 2013; shares compounds with Nrf2 block; 1,400 tested, 2% active; A549 ARE-Fluc cells, cytotoxicity counterscreen;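 further: cells exposed to compounds for 18 to 24 hours; on the % scale 0 is the no-effect control and ±100 the full control effect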
ARE-Fluc inh – Nrf2 qHTS screen for inhibitors: Nrf2 A549 ARE-Fluc Confirmation Assay for Hit Validation. AID 720524, 2013. A549 ARE-firefly luciferase reporter, luminescence. Potency, µM (highest dose often 46.1 µM), for inactives: at the top dose activity change, negative = inhibition, hits mostly inhibitors. 1,400 tested, 74% active. shares compounds with Nrf2 block; further: on the % scale 0 is the no-effect control and ±100 the full control effect; nearly all actives have a fitted effect of over 65% in size
An asterisk follows results filed as active; [ ] = another dose, or the depositor's remark. This is a sample that favours compounds with a hit; in the whole collection about 3.1% have one here. The call rests on the fitted dose curve; in most records, active means well fitted curve in the direction sought with a large enough effect; inconclusive means small, poorly fitted or top-dose-only effect, or another doubt; inactive means no such curve, though single readings can be large; an effect the other way counts as inactive or inconclusive. Potency means the concentration at half of the fitted maximal effect.

`CCCCCCC[n+]1ccc(C)c2ccccc21` gave TrxR1 inh -6.1%, TrxR1 substrate 2.7%, FLuc counter 3 2.3% and A549 tox-2 -15.2%.
Cc1cc(C(=O)COC(=O)c2ccc(NC(=O)CC#N)cc2)c(C)n1CC(F)(F)F was read as IDH1 R132H inh 2.7%.
For O=C(Nc1ccccc1)c1ccc(Nc2c([N+](=O)[O-])cc([N+](=O)[O-])c3ccccc23)cc1 the results were A549 tox-1 -28.6%, Nrf2 block 7.31µM*, TrxR1 inh -15.6%, TrxR1 substrate -16.8%, IDH1 R132H inh 2.0%, Mito fusion act -19.4%, FLuc counter 3 0.6%, A549 tox-2 -26.1% and ARE-Fluc inh 5.17µM*.
For O=C1/C(=C/c2ccc(O)c([N+](=O)[O-])c2)SC(=S)N1Cc1ccccc1 the results were A549 tox-1 -30.0%, Nrf2 block -7.8%, TrxR1 inh 18.9%, TrxR1 substrate 0.0%, IDH1 R132H inh 0.5% and Mito fusion act -4.1%.
`CC(C)CCNc1nc(Nc2ccccc2)c2cnn(C)c2n1` gave A549 tox-1 6.0%, TrxR1 inh 18.3%[57.1 µM], TrxR1 substrate 2.6%[57.1 µM] and IDH1 R132H inh -11.6%.
`CCOc1cccc2cc(S(=O)(=O)c3ccccc3F)c(=O)oc12` gave A549 tox-1 -12.2%, Nrf2 block 2.8%, TrxR1 inh 33.4%, TrxR1 substrate 4.1% and IDH1 R132H inh -1.9%.
`CC(=O)Nc1nonc1-c1nc2ccccc2n1Cc1ccccc1Br` gave A549 tox-1 -11.3%, Nrf2 block inconclusive, TrxR1 inh -0.9% and TrxR1 substrate 6.3%[11.4 µM].
COc1ccc(/C=C/c2cc(-c3ccc(C)cc3)o[n+]2C)cc1 was read as A549 tox-1 inconclusive, Nrf2 block 8.2µM*, TrxR1 inh inconclusive, TrxR1 substrate 7.1%, IDH1 R132H inh 3.1%, Mito fusion act -8.7%, FLuc counter 3 -1.9%, A549 tox-2 inconclusive and ARE-Fluc inh 2.91µM*.
Cc1ccc(Cl)cc1N1CCN(C(=S)NCCc2ccccc2)CC1 was read as A549 tox-1 -5.7%, Nrf2 block -9.6%, TrxR1 inh -6.9%, TrxR1 substrate -10.9%, IDH1 R132H inh 4.5% and Mito fusion act 21.9%.
For CCOc1ccc(S(=O)(=O)NCc2ccncc2)cc1NC(=O)c1ccccc1F the results were A549 tox-1 -12.1%, Nrf2 block 2.59µM*, TrxR1 inh 23.6%[0.0914 µM], TrxR1 substrate 6.2%[57.1 µM], IDH1 R132H inh 3.5%, Mito fusion act 1.5%, FLuc counter 3 0.8%, A549 tox-2 1.8% and ARE-Fluc inh inconclusive.
Screening Cc1ccc(Cn2c(SCC(=O)N/N=C/c3ccc(C)o3)nc3ccccc32)cc1 returned A549 tox-1 -0.9%, Nrf2 block -14.0%, TrxR1 inh inconclusive, TrxR1 substrate -3.6%, IDH1 R132H inh 7.4% and Mito fusion act 0.3%.
Cc1nnc(NC(=O)CSc2nccn2Cc2ccc(Cl)cc2)s1 was read as A549 tox-1 13.5%, TrxR1 inh 8.5%[57.1 µM], TrxR1 substrate 7.0%[57.1 µM] and IDH1 R132H inh 14.8%.
Screening CC(=O)Nc1cccc(C(=O)/C=C/c2ccc(C)cc2)c1 returned A549 tox-1 -0.7%, Nrf2 block -21.1%, TrxR1 inh inconclusive, TrxR1 substrate -17.6%, IDH1 R132H inh 5.2% and Mito fusion act inconclusive.
Screening CCc1cccc(NC(=O)C2CCN(S(=O)(=O)c3ccc4c(c3)CC(C)N4C(C)=O)CC2)c1 (stereo unspecified) returned A549 tox-1 -18.6%, Nrf2 block 7.31µM*, TrxR1 inh 17.3%, TrxR1 substrate -2.9%, IDH1 R132H inh 1.2%, Mito fusion act -3.2%, FLuc counter 3 0.1%, A549 tox-2 -6.1% and ARE-Fluc inh 9.2µM*.
Cc1nc2ccccc2n1-c1nc(-c2ccco2)cc(C(F)(F)F)n1 was read as A549 tox-1 inconclusive, Nrf2 block 4.61µM*, TrxR1 inh -11.3%[57.1 µM], TrxR1 substrate 4.9%[57.1 µM], IDH1 R132H inh 4.1%, Mito fusion act 2.9%, FLuc counter 3 -11.9%, A549 tox-2 inconclusive and ARE-Fluc inh 5.8µM*.
`CCOC(=O)c1sc(NC(=O)c2cc(-c3ccccc3C)nc3ccccc23)c(C#N)c1C` gave A549 tox-1 inconclusive, Nrf2 block 4.11µM*, TrxR1 inh 2.0%[57.1 µM], TrxR1 substrate 1.8%[57.1 µM], IDH1 R132H inh 2.0%, Mito fusion act 1.5%, FLuc counter 3 12µM*, A549 tox-2 inconclusive and ARE-Fluc inh 4.11µM*.
